Results on 64 molecules are retold here after PubChem BioAssay AID493191 (Broad Institute, 2011).

Hit rate of the full screen: of about 1,300 compounds, about 330 (25%) were called active. These entries were drawn from the full list. Measured potencies and affinities stand elsewhere. Unmarked numbers belong to inactive results. How the calls were made is not given here.

This assay can be described thus: MALME3 melanoma cell viability loss, dose response, orthogonal assay for MITF inhibitor project, CellTiter-Glo, cherry-picked (AID 493191). The settings on record: CellTiter-Glo luminescence, 24 h; series mostly up to 35 µM; activity change, negative = inhibition: at the top concentration.
On to `COc1cc(C2C(C#N)=C(N)Oc3cc(N(C)C)ccc32)cc2c1OCO2` (centres undefined), for which the “activity change, negative = inhibition” value was 11.2%.
With `Cc1ccc(/C=c2/sc3n(c2=O)CCCN=3)o1` the figure was 0.622%.
Turning to `O=C(Cn1cc(/C=C\[N+](=O)[O-])c2ccccc21)Nc1ccccc1`, the “activity change, negative = inhibition” value is -28.1%.
In the case of `Cc1cc(/C=C2\Sc3ccccc3N2C)cc(C)[n+]1CC1CCCO1` (centres undefined) it was -44.9%.
For the molecule `O=C(O)c1cccc(COc2ccccc2Cl)c1`, the “activity change, negative = inhibition” value is -4.79%.
In the case of `COc1cc(C(=O)N/N=C(\c2ccccc2)c2ccccn2)cc(OC)c1OC` it was -45.1%.
Consider `Cc1ccc2c(c1)COc1c3ccc(C(=O)O)cc3nn1-2`, for which the “activity change, negative = inhibition” value is -23.7%.
Regarding `CCOc1cc(/C=N/Nc2cccc(C(=O)O)c2)ccc1OC(=O)c1ccccc1`, the “activity change, negative = inhibition” value was 7.73%.
As for `COc1cc(/C=N/NS(=O)(=O)c2ccc(C)cc2)ccc1OCc1cccc(C(=O)O)c1`, the “activity change, negative = inhibition” value was 19.6%.
Take `COc1cc(/C=N/NS(=O)(=O)c2ccc3ccccc3c2)ccc1OCc1ccc(C(=O)O)cc1`: the “activity change, negative = inhibition” value was 8.79%.
With `CCOc1cc(/C=C2/NC(=S)NC2=O)ccc1OCc1ccc([N+](=O)[O-])cc1` the figure was -0.568%; with `Cc1cc(/C(N)=N/OC(=O)c2ccc(Cl)cc2)no1`, -16.9%; with `CCCCN=C(C)c1c(O)c2ccccc2oc1=O`, 4.39%.
Regarding `Cc1ccc(/C=N/Nc2ccc(C(=O)O)cc2)s1`, the “activity change, negative = inhibition” value was -3.96%.
In the case of `CC(C)(C)c1ccc(/C=N/Nc2ccc(C(=O)O)cc2)cc1`, the “activity change, negative = inhibition” value is -11.8%.
`Cc1csc(NC(=O)Cc2c(F)cccc2Cl)n1`: the “activity change, negative = inhibition” value was -9%.
`Cc1cc(C)n(CCC(=O)N/N=C/c2c(O)ccc3ccccc23)n1`: the “activity change, negative = inhibition” value was -29.7%.
Consider `Cc1ccc(-n2[nH]c(=O)c(-c3ccccn3)c2C)cc1`, for which the “activity change, negative = inhibition” value is -6.77%.
In the case of `Cc1cccc(N(O)C(=O)Nc2cccc(Cl)c2)c1` it was 1.36%.
For the molecule `COc1ccc(NCc2nc3ccccc3n2C)cc1`, the “activity change, negative = inhibition” value was -16.2%.
In the case of `Cn1c(COc2ccccc2)nc2ccccc21`, the “activity change, negative = inhibition” value was -6.2%.
As to `CCOC(=O)/C=c1\s/c(=C\c2ccc3cc(OC)ccc3c2)c(=O)n1CC(=O)NCC1CCCO1` (centres undefined), the “activity change, negative = inhibition” value was -15.3%.
As for `O=C(COC(=O)CCN1C(=O)/C(=C\C=C\c2ccccc2)SC1=S)Nc1cc(F)ccc1F`, the “activity change, negative = inhibition” value was 8.66%.
As to `N=c1n(CC(=O)c2ccc(Br)cc2)c2ccccc2n1Cc1ccccc1`, the “activity change, negative = inhibition” value is -44.7%.
With `O=C(Nc1ccccn1)c1ccc(Br)s1` the figure was -6.52%; with `O=C(CCl)N1c2ccccc2SCC1c1ccccc1` (centres undefined), -6.94%; with `COc1ccc(COC(=O)c2n[nH]c3ccccc23)cc1F`, -0.544%.
With `CC(=O)N(\C=C/C=C/C=C1\Sc2ccccc2C1=O)c1ccccc1`, the “activity change, negative = inhibition” value is -36%.
For the molecule `CCSc1nc2c(cnn2-c2ccccc2)c(=O)n1N`, the “activity change, negative = inhibition” value was 0.098%.
On to `Nc1c(-c2ccc(Cl)cc2)nnn1-c1ccccc1`, for which the “activity change, negative = inhibition” value was 3.95%.
In the case of `COc1cc2c(cc1OC)C(SC)=NC1(CCCC1)C2`, the “activity change, negative = inhibition” value was -27.5%.
In the case of `CN(C)c1ccc(/C=C(\C#N)c2ccccn2)cc1`, the “activity change, negative = inhibition” value was -27.7%.
Take `O=C(/C=C/NNC(=O)c1ccccc1)c1ccc([N+](=O)[O-])cc1`: the “activity change, negative = inhibition” value was -24.7%.
Regarding `N=c1n(CC(=O)c2ccc([N+](=O)[O-])cc2)c2ccccc2n1Cc1ccccc1Cl`, the “activity change, negative = inhibition” value was -16.3%.
For the molecule `Cc1ccccc1C(=O)O/N=C(\N)c1ccc([N+](=O)[O-])cc1`, the “activity change, negative = inhibition” value is -1.73%.
In the case of `Cc1ccccc1Cn1c(=N)n(CC(=O)c2ccc([N+](=O)[O-])cc2)c2ccccc21` it was -24.4%; in that of `O=C(C[n+]1cccc2ccccc21)c1ccc([N+](=O)[O-])cc1`, -4.13%.
In the case of `CCN1CCN(/C=N/c2nc3c(s2)CCCC3)CC1`, the “activity change, negative = inhibition” value was -10.3%.
In the case of `CC(Oc1cccc(Br)c1)C(=O)NNC(=O)c1ccccn1` (centres undefined) it was -14.8%; in that of `Cc1cnn(C(=S)NCCc2ccccc2)c1`, -12.5%.
On to `O=C(Cn1cnc2c(oc3ccccc32)c1=O)c1ccccc1`, for which the “activity change, negative = inhibition” value is -2.47%.
In the case of `CCCCOC(=O)c1[nH]c(C)c(C(=O)OC)c1C` it was 9.39%; in that of `CCOC(=O)c1c(NC(C)=O)sc2c(OCC(O)CNC(C)(C)C)c(Br)ccc12` (centres undefined), -21.4%.
In the case of `CC(/C=N/NC(=O)c1cc(-c2ccncc2)nc2ccccc12)=C\c1ccco1`, the “activity change, negative = inhibition” value was -0.754%.
Consider `O=C(CCC1CCCN(C(=O)c2cc3ccccc3o2)C1)NCc1ccc(F)c(F)c1` (centres undefined), for which the “activity change, negative = inhibition” value was -4.04%.
Turning to `COC(=O)[C@@H](C)NC(=O)c1ccc2oc(CCc3ccccc3)nc2c1`, the “activity change, negative = inhibition” value was -2.28%.
With `COC(=O)[C@@H]1C[C@]2(OC(=O)c3ccccc3)C=CC(=O)C[C@@H]2N1C(=O)OCc1ccccc1` the figure was -28.2%.
As to `O=C1CN(c2ccccc2)C(=S)N1C(=O)c1ccccc1`, the “activity change, negative = inhibition” value is 2.12%.
With `COc1ccc2oc3ccc(OC)cc3c(=O)c2c1` the figure was -10.7%; with `Cc1cc(C(=O)COc2cccnc2[N+](=O)[O-])c(C)n1-c1ccccc1`, -5.43%; with `Cc1cc(C(=O)CCl)c(C)n1CCc1ccc(F)cc1`, -39.9%.
In the case of `Cc1cc(-n2c(C)cc(C(=O)CCl)c2C)no1` it was -35.4%; in that of `COC(=O)c1ccc(-n2c(C)cc(C(=O)CCl)c2C)cc1`, -37.5%; in that of `CC(C)(C)c1ccc(-c2noc(CCC(=O)NCC3CCCO3)n2)cc1` (centres undefined), -13.9%.
On to `Cc1cc(NCCCn2ccnc2)n2ncc(-c3ccccc3)c2n1`, for which the “activity change, negative = inhibition” value is -14.2%.
For `O=C(NCc1ccco1)c1ccc(COCC(F)(F)F)cc1`, the “activity change, negative = inhibition” value is 5.83%.
For `COc1ccc(S(=O)(=O)Nc2ccc(O)c3ccccc23)cc1`, the “activity change, negative = inhibition” value is -41.7%.
In the case of `O=[N+]([O-])c1ccccc1OCCOc1ccccc1[N+](=O)[O-]`, the “activity change, negative = inhibition” value was 2.56%.
As to `CCOc1ccc(/C=C2\SC(=S)N(CCC(=O)O)C2=O)cc1`, the “activity change, negative = inhibition” value is 7.91%.
Turning to `CCOC(=O)c1sc(NC(=O)Nc2ccc(Cl)cc2)nc1C`, the “activity change, negative = inhibition” value is 0.663%.
`CCOC(=O)CSC1=NC(=O)/C(=C\c2ccc(OC(C)=O)cc2)S1`: the “activity change, negative = inhibition” value was -33.5%.
With `CCOC(=O)CSc1nc2cc(OCC)ccc2cc1C#N` the figure was 1.72%; with `COc1ccc(CNC(=O)CN2C(=O)C3C4C=CC(C4)C3C2=O)cc1` (centres undefined), -3.3%.
In the case of `CC(C)(C)c1ccc(-c2cc(N)n[nH]2)cc1` it was -6.89%.
